Test results taken from PubChem BioAssay (NCI).
Several values for one entry are separate records, joined by “and”; a condition that tells them apart may be missing. Equal entries are not always repeated. Compounds without any hit were thinned out: in the full panel of roughly 83,000, 20% have a hit.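 The test compound was applied at a single concentration to cells in 96-well plates for 48 hours, and percent growth was recorded.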 Activity calls are given as the source filed them. The calls were made as follows: active = growth percent below 10; inactive = the rest.

What was measured:
Experiment in all cases: NCI-60 one-dose screen, 48 h (100 = growth as untreated, 0 = no growth, -100 = all killed)
Settings in all cases: 10 µM unless noted
NCI-H23 lung = system: NCI-H23 lung
NCI-H226 lung = system: NCI-H226 lung
NCI-H322M lung = system: NCI-H322M lung
HOP-62 NSCLC = system: HOP-62 NSCLC
NCI-H460 lung = system: NCI-H460 lung
NCI-H522 lung = system: NCI-H522 lung
A549/ATCC NSCLC = system: A549/ATCC NSCLC
786-0 renal = system: 786-0 renal
COLO 205 colon = system: COLO 205 colon
DU-145 prostate = system: DU-145 prostate
K-562 leukemia = system: K-562 leukemia
MALME-3M melanoma = system: MALME-3M melanoma
MDA-MB-231 breast = system: MDA-MB-231 breast
RXF 393 renal = system: RXF 393 renal
SF-268 CNS = system: SF-268 CNS
SF-295 CNS = system: SF-295 CNS
SF-539 CNS = system: SF-539 CNS
UACC-257 melanoma = system: UACC-257 melanoma
HOP-92 NSCLC = system: HOP-92 NSCLC
M14 melanoma = system: M14 melanoma

Measured: growth

N=C(N=C(N)N)N1CCOCC1
inactive: NCI-H23 lung 103% and 90.8% | NCI-H226 lung 99.3% and 98.3% | NCI-H322M lung 95.4% and 112% | HOP-62 NSCLC 94.7% and 106% | NCI-H460 lung 99.8% and 102% | NCI-H522 lung 94.7% and 107% | A549/ATCC NSCLC 103% and 94.2% | 786-0 renal 104% and 95.6% | COLO 205 colon 104% and 107% | DU-145 prostate 102% and 106% | K-562 leukemia 106% and 112% | MALME-3M melanoma 90.6% and 108% | MDA-MB-231 breast 104% and 99.2% | RXF 393 renal 111% | SF-268 CNS 104% and 102% | SF-295 CNS 110% and 96.9% | SF-539 CNS 105% and 95.9% | UACC-257 melanoma 107% and 104%

CCNCc1ccccc1
inactive: NCI-H23 lung 91.4% | NCI-H226 lung 100% | NCI-H322M lung 100% | NCI-H460 lung 109% | HOP-92 NSCLC 113% | NCI-H522 lung 102% | A549/ATCC NSCLC 102% | 786-0 renal 103% | COLO 205 colon 107% | DU-145 prostate 104% | K-562 leukemia 96.3% | MALME-3M melanoma 101% | MDA-MB-231 breast 110% | RXF 393 renal 118% | SF-268 CNS 104% | SF-295 CNS 105% | SF-539 CNS 102% | UACC-257 melanoma 102% | M14 melanoma 109%

NCCSSC/C=C\CSSCCN
inactive: NCI-H23 lung 102% | NCI-H226 lung 90.1% | NCI-H322M lung 100% | NCI-H460 lung 97.5% | HOP-92 NSCLC 84.6% | NCI-H522 lung 88.1% | A549/ATCC NSCLC 90.1% | 786-0 renal 99% | COLO 205 colon 113% | DU-145 prostate 104% | K-562 leukemia 95.7% | MALME-3M melanoma 103% | MDA-MB-231 breast 100% | RXF 393 renal 102% | SF-268 CNS 99.5% | SF-295 CNS 104% | SF-539 CNS 109% | UACC-257 melanoma 91.3% | M14 melanoma 96.9%

O=C(O)C1CSCN1 (configuration not stated)
inactive: NCI-H23 lung 113% and 101% | NCI-H226 lung 113% and 98.5% | NCI-H322M lung 93.9% and 74.4% | HOP-62 NSCLC 99.8% and 96.2% | NCI-H460 lung 125% and 103% | NCI-H522 lung 99.7% and 96.1% | A549/ATCC NSCLC 97.7% and 111% | 786-0 renal 90.2% and 101% | COLO 205 colon 103% and 104% | DU-145 prostate 116% and 127% | K-562 leukemia 93.5% and 95.2% | MALME-3M melanoma 94.1% | MDA-MB-231 breast 107% and 112% | RXF 393 renal 123% | SF-268 CNS 117% and 104% | SF-295 CNS 104% and 108% | SF-539 CNS 121% and 93.4% | UACC-257 melanoma 106% and 91.6% | M14 melanoma 108% and 99.8%

O=C1C=CC[C@H](/C=C/c2ccccc2)O1
48.2% (inactive) and -27.8% (active): 786-0 renal
12.2% (inactive) and 7.95% (active): A549/ATCC NSCLC
13.2% (inactive) and -60.2% (active): SF-539 CNS
29.8% (inactive) and -33% (active): NCI-H226 lung
active: NCI-H460 lung 4.39% and -32.3% | DU-145 prostate -3.41% and 0.622% | SF-268 CNS 7.78% and 7.94% | SF-295 CNS -0.286% and 0.195%
10.3% (inactive) and -15.8% (active): HOP-92 NSCLC
64.7% (inactive) and -48.7% (active): HOP-62 NSCLC
57.9% (inactive) and -70.8% (active): COLO 205 colon
14.6% (inactive) and -20.2% (active): K-562 leukemia
25.5% (inactive) and 4.12% (active): NCI-H322M lung
inactive: NCI-H23 lung 37.8% and 40.7% | NCI-H522 lung 13.9% and 47.5% | MALME-3M melanoma 61.9% and 55.5% | MDA-MB-231 breast 55.6% and 36.6% | UACC-257 melanoma 47% and 15.3% | M14 melanoma 53.7% and 27.8%

CN(C=O)c1ccccc1
inactive: NCI-H23 lung 84.9% | NCI-H226 lung 75.3% | NCI-H322M lung 98.5% | NCI-H460 lung 102% | HOP-92 NSCLC 84.2% | NCI-H522 lung 92.9% | A549/ATCC NSCLC 105% | 786-0 renal 97.1% | COLO 205 colon 101% | DU-145 prostate 103% | K-562 leukemia 97.7% | MALME-3M melanoma 87.3% | MDA-MB-231 breast 84.6% | RXF 393 renal 105% | SF-268 CNS 103% | SF-295 CNS 92.8% | SF-539 CNS 92.9% | UACC-257 melanoma 103%

CC(=O)Oc1cc(C(C)C)c(OCCN(C)C)cc1C
-83.3% (active) and 99.8% (inactive): A549/ATCC NSCLC
-91.1% (active) and 97.5% (inactive): UACC-257 melanoma
inactive: NCI-H23 lung 99.8% and 105% | NCI-H226 lung 120% and 103% | NCI-H322M lung 102% and 105% | NCI-H460 lung 115% and 103% | HOP-92 NSCLC 107% | NCI-H522 lung 112% and 115% | 786-0 renal 99.6% and 104% | COLO 205 colon 114% and 108% | DU-145 prostate 124% and 118% | K-562 leukemia 115% and 124% | MALME-3M melanoma 97.5% and 106% | MDA-MB-231 breast 103% and 112% | RXF 393 renal 112% and 101% | SF-268 CNS 112% and 109% | SF-295 CNS 103% and 92% | SF-539 CNS 112% and 99.6%

CCCC(=O)Oc1ccc2ccccc2c1
inactive: NCI-H23 lung 98.7% | NCI-H226 lung 103% | NCI-H322M lung 109% | NCI-H460 lung 98% | HOP-92 NSCLC 89.5% | NCI-H522 lung 96.8% | A549/ATCC NSCLC 97.3% | 786-0 renal 101% | COLO 205 colon 99.2% | DU-145 prostate 111% | K-562 leukemia 95.7% | MALME-3M melanoma 111% | MDA-MB-231 breast 95.8% | RXF 393 renal 112% | SF-268 CNS 105% | SF-295 CNS 96.7% | SF-539 CNS 98.3% | UACC-257 melanoma 90.8% | M14 melanoma 97.5%

O=C1C=CC(n2cc(F)c(=O)[nH]c2=O)O1 (configuration not stated)
active: SF-539 CNS 8.79%
inactive: NCI-H23 lung 65.2% | NCI-H226 lung 86% | NCI-H322M lung 67.4% | NCI-H460 lung 19.4% | HOP-92 NSCLC 112% | NCI-H522 lung 76.2% | A549/ATCC NSCLC 50.7% | 786-0 renal 70.9% | COLO 205 colon 59.4% | DU-145 prostate 61% | K-562 leukemia 52.1% | MALME-3M melanoma 58.9% | MDA-MB-231 breast 98.8% | RXF 393 renal 99% | SF-268 CNS 85.8% | SF-295 CNS 94.5% | UACC-257 melanoma 90.4% | M14 melanoma 70.7%

O=C(O)C(Cc1ccc(OS(=O)(=O)Cc2ccccc2)cc1)NS(=O)(=O)Cc1ccccc1 (configuration not stated)
inactive: NCI-H23 lung 105% and 112% | NCI-H226 lung 108% and 109% | NCI-H322M lung 119% and 127% | NCI-H460 lung 106% and 119% | HOP-92 NSCLC 135% and 102% | NCI-H522 lung 96.6% | A549/ATCC NSCLC 101% and 105% | 786-0 renal 98.9% and 114% | COLO 205 colon 114% | DU-145 prostate 101% and 108% | K-562 leukemia 105% and 101% | MALME-3M melanoma 95.8% and 136% | MDA-MB-231 breast 102% | RXF 393 renal 118% and 126% | SF-268 CNS 105% and 98% | SF-295 CNS 106% and 102% | SF-539 CNS 97.7% and 101% | UACC-257 melanoma 100% and 101% | M14 melanoma 113% and 100%

CCOC(=O)c1ccncc1
inactive: NCI-H23 lung 109% | NCI-H226 lung 91.3% | NCI-H322M lung 106% | HOP-62 NSCLC 98.5% | NCI-H460 lung 104% | HOP-92 NSCLC 108% | NCI-H522 lung 98.3% | A549/ATCC NSCLC 104% | 786-0 renal 106% | COLO 205 colon 103% | DU-145 prostate 104% | K-562 leukemia 99.3% | MALME-3M melanoma 113% | MDA-MB-231 breast 110% | RXF 393 renal 107% | SF-268 CNS 101% | SF-295 CNS 96.2% | SF-539 CNS 108% | UACC-257 melanoma 116% | M14 melanoma 102%

CC1=CC(=O)C=CC1=Nc1ccc(N(C)C)cc1
81.2% (inactive) and 7.79% (active): HOP-92 NSCLC
inactive: NCI-H226 lung 95.6% and 70.4% | NCI-H322M lung 99.2% and 88.2% | HOP-62 NSCLC 92.4% and 72% | NCI-H460 lung 103% and 70.1% | NCI-H522 lung 29.9% | A549/ATCC NSCLC 101% and 58.7% | 786-0 renal 95.2% and 76% | DU-145 prostate 107% and 71.8% | MALME-3M melanoma 112% and 66.4% | MDA-MB-231 breast 87.1% | RXF 393 renal 93.2% and 50.6% | SF-268 CNS 93.9% and 66.9% | SF-295 CNS 84.7% and 65.6% | SF-539 CNS 94.1% and 44.5% | UACC-257 melanoma 82% | M14 melanoma 93.5% and 41.1%
87% (inactive) and -21.1% (active): NCI-H23 lung
71.1% (inactive) and -30.2% (active): COLO 205 colon
62% (inactive) and 7.74% (active): K-562 leukemia
